From ChEMBL document CHEMBL3988442, “University of Dundee, Small-Polar-MMV Screening Library” (2021)
For some of these results: Results with a measured potency or affinity are listed apart.

What was measured:
Parameters in all cases: scale not given: direction of the effect not stated beside the values
[1] = target: Protein translocase subunit SecA (Escherichia coli (strain K12)) (UniProt P10408); assay: Assay to Identify E. coli SecA ATPase Inhibitors; assay type: functional; settings: 30 µM
[2] = target: T1, Ubiquitin-activating enzyme e1, putative (Leishmania donovani (strain BPK282A1)) (UniProt E9BSI1); assay: Leishmania donovani Ubiquitin Activating Enzyme (LdE1); assay type: functional; settings: 30 µM
T1 sequence (whole entry): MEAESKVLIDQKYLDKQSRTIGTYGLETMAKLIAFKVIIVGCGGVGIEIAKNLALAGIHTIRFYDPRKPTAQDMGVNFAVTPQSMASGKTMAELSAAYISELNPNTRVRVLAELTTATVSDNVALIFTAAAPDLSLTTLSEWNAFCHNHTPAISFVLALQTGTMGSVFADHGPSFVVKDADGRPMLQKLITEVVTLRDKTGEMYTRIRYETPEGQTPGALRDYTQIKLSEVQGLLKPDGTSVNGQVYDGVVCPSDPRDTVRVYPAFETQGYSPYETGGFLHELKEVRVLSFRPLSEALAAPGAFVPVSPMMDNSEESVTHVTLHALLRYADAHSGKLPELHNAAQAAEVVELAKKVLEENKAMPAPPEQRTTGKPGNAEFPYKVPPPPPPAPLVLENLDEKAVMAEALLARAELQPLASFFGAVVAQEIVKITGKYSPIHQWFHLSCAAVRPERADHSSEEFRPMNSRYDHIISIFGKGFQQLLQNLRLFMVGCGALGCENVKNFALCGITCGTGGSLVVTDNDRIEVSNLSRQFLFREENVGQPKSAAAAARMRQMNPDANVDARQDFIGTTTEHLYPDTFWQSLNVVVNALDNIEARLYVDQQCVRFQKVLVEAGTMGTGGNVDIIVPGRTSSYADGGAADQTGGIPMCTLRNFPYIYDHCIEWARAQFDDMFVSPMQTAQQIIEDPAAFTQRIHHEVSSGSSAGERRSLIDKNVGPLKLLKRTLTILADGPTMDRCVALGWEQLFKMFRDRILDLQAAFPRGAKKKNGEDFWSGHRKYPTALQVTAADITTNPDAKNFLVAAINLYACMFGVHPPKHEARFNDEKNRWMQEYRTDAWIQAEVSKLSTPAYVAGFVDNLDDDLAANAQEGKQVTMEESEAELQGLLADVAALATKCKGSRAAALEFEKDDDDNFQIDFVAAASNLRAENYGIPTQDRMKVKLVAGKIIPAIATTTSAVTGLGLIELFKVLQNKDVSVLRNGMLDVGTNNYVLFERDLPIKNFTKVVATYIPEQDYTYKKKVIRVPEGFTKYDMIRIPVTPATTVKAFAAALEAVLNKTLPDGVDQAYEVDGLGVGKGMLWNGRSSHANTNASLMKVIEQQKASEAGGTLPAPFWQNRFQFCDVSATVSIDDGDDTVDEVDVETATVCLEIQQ

[3] = target: AMP-activated protein kinase, AMPK (Homo sapiens) (UniProt P54646+O43741+P54619+Q9UGJ0+Q9Y478+Q13131+Q9UGI9); assay: AMP-dependent Kinase enzyme assay. An in vitro enzyme assay that detects ADP turnover that is directly proportional to AMPK activity. This uses naive AMPK that is activated during the assay with MK-8722; assay type: functional; settings: 30 µM
[4] = target: Sialic acid-binding Ig-like lectin 9 (Homo sapiens) (UniProt Q9Y336); assay: Hs-Siglec9 ALPHAscreen SOP 20170721; settings: 10 µM
Trypanosoma cruzi = assay: Trypanosoma cruzi phosphomannomutase and mannose-1-phosphate guanylyltransferase assay; assay type: functional; settings: 10 µM
[5] = target: T2, Arginase-2, mitochondrial (Homo sapiens) (UniProt P78540); assay: in vitro enzyme assay to detect the production of urea directly proportional to the activity of Arginase II; assay type: functional; settings: 33.3 µM; note: in the data most compounds retested in dose-response had high values
T2 sequence (whole entry): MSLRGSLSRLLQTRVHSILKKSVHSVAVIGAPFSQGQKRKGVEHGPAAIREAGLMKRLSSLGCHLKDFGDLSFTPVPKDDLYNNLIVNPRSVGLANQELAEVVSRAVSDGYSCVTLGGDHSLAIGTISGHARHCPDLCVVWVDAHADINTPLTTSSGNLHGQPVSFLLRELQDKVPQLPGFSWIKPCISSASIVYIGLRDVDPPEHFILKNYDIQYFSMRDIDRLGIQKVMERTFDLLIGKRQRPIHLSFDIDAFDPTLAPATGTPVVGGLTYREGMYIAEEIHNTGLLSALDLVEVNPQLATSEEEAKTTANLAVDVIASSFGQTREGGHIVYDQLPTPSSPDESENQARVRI

[6] = target: T3, Proteasome subunit beta (Trypanosoma cruzi) (UniProt O96673); assay: Trypanosoma cruzi proteasome chymotrypsin-like activity (TcProtChymo) assay.; note: in the data most compounds retested in dose-response had high values; assay type: functional; settings: 9.37 µM
T3 sequence (whole entry): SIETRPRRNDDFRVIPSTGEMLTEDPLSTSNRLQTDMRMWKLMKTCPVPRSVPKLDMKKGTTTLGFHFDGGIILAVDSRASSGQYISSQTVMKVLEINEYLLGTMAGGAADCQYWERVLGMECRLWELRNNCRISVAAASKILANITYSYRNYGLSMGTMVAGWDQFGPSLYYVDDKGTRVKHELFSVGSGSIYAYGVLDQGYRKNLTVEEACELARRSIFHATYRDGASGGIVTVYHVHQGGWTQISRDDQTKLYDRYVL

Homo sapiens = species on record: Homo sapiens; assay: To identify inhibition of the IFN signalling (Jak-Stat) pathway via expression of an eGFP reporter gene under the control of an IFN-stimulated response element (ISRE) containing MxA promoter.; assay type: functional; settings: 30 µM
[7] = target: T4, Tyrosyl-tRNA synthetase, putative (Trypanosoma cruzi (strain CL Brener)) (UniProt Q4DSP6); assay: Trypanosoma cruzi tyrosyl tRNA synthetase (TcYRS) _High Tyrosine SOP; assay type: functional; settings: 30 µM; note: in the data most compounds retested in dose-response had high values
T4 sequence (whole entry): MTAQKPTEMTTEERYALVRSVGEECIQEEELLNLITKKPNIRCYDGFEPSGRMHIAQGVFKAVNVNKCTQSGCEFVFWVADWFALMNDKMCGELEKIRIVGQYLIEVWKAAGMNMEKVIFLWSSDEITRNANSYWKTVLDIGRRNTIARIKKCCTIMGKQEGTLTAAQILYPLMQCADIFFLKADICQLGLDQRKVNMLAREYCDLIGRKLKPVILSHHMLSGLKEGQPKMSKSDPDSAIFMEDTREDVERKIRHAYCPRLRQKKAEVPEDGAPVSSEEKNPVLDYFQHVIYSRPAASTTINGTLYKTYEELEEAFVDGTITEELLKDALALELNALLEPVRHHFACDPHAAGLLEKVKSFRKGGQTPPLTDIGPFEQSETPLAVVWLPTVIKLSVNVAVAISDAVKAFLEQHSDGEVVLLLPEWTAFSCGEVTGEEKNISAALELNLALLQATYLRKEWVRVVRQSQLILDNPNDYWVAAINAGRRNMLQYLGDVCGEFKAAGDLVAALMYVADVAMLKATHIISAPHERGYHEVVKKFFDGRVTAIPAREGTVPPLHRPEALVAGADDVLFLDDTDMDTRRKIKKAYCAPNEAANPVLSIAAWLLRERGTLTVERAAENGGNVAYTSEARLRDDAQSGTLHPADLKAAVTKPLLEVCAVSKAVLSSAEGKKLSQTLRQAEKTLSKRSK

[8] = target: T4, Tyrosyl-tRNA synthetase, putative (Trypanosoma cruzi (strain CL Brener)); assay: Trypanosoma cruzi tyrosyl tRNA synthetase (TcYRS) SOP; assay type: functional; settings: 30 µM
[9] = target: Chromo domain-containing protein 1 (Saccharomyces cerevisiae (strain ATCC 204508 / S288c) (Baker's yeast)) (UniProt P32657); assay: ScCHD-1 Enzyme Inhibition Assay; assay type: functional; settings: 30 µM; note: in the data most compounds retested in dose-response had high values
Chromo domain-containing protein 1 (Saccharomyces cerevisiae (strain ATCC 204508 / S288c) (Baker's yeast)), sequence (P32657 whole entry, the tested form may be a part): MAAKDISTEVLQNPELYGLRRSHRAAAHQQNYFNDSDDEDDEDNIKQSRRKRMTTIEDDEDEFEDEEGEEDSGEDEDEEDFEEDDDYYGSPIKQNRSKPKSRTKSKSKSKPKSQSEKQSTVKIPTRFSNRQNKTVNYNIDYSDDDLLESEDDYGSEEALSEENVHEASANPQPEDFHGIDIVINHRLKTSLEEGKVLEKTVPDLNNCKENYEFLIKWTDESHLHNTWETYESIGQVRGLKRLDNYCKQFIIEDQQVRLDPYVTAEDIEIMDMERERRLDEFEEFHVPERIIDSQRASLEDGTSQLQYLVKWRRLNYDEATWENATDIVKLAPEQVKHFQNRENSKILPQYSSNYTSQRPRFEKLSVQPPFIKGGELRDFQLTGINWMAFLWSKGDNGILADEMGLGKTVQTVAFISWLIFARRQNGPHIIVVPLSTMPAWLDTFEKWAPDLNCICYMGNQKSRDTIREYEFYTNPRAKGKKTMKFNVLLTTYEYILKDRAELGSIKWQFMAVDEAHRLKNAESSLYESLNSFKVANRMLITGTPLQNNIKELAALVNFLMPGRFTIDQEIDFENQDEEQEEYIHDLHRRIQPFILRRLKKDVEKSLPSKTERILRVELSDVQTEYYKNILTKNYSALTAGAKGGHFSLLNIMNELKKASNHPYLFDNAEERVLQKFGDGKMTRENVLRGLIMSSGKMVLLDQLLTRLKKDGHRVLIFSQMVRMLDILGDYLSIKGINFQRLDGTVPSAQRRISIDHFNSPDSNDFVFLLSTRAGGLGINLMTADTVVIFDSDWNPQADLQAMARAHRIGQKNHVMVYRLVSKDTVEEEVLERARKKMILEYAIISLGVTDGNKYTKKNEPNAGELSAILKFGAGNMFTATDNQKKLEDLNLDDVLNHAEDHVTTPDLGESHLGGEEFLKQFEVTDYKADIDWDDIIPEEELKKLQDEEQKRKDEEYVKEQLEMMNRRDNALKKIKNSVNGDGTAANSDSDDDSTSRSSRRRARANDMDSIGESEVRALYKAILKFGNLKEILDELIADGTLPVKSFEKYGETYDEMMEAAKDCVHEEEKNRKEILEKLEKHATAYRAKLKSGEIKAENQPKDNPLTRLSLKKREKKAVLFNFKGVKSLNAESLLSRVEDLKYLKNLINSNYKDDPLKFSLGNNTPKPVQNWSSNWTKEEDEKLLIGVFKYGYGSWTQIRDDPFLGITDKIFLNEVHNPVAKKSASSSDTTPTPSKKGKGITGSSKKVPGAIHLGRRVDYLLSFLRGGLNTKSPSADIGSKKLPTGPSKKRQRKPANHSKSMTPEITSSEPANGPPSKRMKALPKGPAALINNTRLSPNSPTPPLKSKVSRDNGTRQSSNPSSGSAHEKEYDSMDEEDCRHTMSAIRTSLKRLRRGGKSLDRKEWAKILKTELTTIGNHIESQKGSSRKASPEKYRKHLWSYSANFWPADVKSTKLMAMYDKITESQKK

Sialic acid-binding Ig-like lectin 9 (Homo sapiens), sequence (Q9Y336 whole entry): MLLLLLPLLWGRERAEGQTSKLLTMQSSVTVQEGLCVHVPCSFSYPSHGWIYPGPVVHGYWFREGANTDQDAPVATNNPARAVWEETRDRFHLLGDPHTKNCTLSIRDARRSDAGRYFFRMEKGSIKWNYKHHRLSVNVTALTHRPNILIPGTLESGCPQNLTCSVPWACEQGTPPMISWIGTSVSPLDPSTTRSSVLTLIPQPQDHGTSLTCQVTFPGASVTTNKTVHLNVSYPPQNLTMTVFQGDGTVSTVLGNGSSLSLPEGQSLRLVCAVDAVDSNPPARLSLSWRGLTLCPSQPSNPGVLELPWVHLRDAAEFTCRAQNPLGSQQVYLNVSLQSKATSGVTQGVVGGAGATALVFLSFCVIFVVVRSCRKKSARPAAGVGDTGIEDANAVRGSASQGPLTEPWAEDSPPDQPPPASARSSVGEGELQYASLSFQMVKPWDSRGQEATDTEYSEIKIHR
Protein translocase subunit SecA (Escherichia coli (strain K12)), sequence (P10408 whole entry): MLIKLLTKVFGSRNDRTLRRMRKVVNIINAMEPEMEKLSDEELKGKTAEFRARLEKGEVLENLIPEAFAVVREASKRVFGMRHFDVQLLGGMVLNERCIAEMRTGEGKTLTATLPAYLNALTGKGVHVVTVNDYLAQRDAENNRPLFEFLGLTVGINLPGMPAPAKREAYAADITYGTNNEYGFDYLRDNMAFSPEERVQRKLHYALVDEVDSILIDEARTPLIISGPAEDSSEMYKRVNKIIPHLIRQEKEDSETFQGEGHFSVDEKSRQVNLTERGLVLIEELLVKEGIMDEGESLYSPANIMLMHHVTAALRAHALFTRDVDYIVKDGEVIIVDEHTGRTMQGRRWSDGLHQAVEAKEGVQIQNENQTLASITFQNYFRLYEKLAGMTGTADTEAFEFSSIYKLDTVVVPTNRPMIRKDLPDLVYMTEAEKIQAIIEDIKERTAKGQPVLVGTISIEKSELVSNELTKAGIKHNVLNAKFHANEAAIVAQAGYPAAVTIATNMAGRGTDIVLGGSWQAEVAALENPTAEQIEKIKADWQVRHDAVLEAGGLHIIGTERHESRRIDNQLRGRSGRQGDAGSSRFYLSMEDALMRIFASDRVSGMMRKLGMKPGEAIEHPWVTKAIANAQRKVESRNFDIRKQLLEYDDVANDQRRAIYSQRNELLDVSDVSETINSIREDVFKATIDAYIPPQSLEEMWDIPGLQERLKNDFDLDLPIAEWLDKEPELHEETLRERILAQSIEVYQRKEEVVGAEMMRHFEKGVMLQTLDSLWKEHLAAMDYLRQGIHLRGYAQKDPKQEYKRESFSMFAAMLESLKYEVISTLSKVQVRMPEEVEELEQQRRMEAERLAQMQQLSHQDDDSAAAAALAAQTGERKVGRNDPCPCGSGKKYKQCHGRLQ

O=C(NC[C@]12COC[C@H]1CN(Cc1nccs1)C2)c1ccccc1
Percent Effect [1]: -4.56%
Percent Effect [2]: 17.3%
Percent Effect [3]: -62.1%
Percent Effect [4]: 6.67%
Percent Effect (Trypanosoma cruzi): 3.34%
Percent Effect [5]: -6.87%
Percent Effect [6]: 15.7%
Percent Effect (Homo sapiens): 4.15%
Percent Effect [7]: 2.12%
Percent Effect [8]: 7.69%
Percent Effect [9]: -9.52%

c1ccc(Cn2cccn2)c(CNCC2CNc3ccnn3C2)c1 (stereo unspecified)
Percent Effect [1]: -5.51%
Percent Effect [2]: 10.4%
Percent Effect [3]: -9.17%
Percent Effect [4]: 10.9%
Percent Effect (Trypanosoma cruzi): 13.5%
Percent Effect [5]: -4.63%
Percent Effect [6]: 13.3%
Percent Effect (Homo sapiens): 3.57%
Percent Effect [7]: 16.5%
Percent Effect [8]: 21.9%
Percent Effect [9]: -11%

COCCN1CCC(NCc2cccnc2)C1 (stereo unspecified)
Percent Effect [1]: -5.87%
Percent Effect [2]: -2.6%
Percent Effect [3]: -0.869%
Percent Effect [4]: -1.42%
Percent Effect (Trypanosoma cruzi): -5.06%
Percent Effect [5]: 2.49%
Percent Effect [6]: 5.74%
Percent Effect (Homo sapiens): 16.6%
Percent Effect [7]: 1.94%
Percent Effect [8]: -4.88%
Percent Effect [9]: -3.65%

Cc1cccc(-c2nc(CN(Cc3cccs3)CC3CCCO3)no2)c1 (stereo unspecified)
Percent Effect [1]: -1.96%
Percent Effect [2]: -51.9%
Percent Effect [3]: 2.38%
Percent Effect [4]: -0.778%
Percent Effect (Trypanosoma cruzi): 0.103%
Percent Effect [5]: 4.95%
Percent Effect [6]: 7.72%
Percent Effect (Homo sapiens): 25.8%
Percent Effect [7]: -7.29%
Percent Effect [8]: -17.7%
Percent Effect [9]: -15.2%

Cn1ncc2c(=O)[nH]c(CN3CCC(Cc4ccccc4)CC3)nc21
Percent Effect [1]: -4.67%
Percent Effect [2]: 10.5%
Percent Effect [3]: -7.07%
Percent Effect [4]: 0.445%
Percent Effect (Trypanosoma cruzi): 8.87%
Percent Effect [5]: 3.6%
Percent Effect [6]: 7.7%
Percent Effect (Homo sapiens): -0.345%
Percent Effect [7]: 9.36%
Percent Effect [8]: 25.9%
Percent Effect [9]: -10.4%

Cc1cccc(N2CCN(CCNC(=O)c3ccnn3C)CC2)c1
Percent Effect [1]: 0.195%
Percent Effect [2]: 5.41%
Percent Effect [3]: -1.81%
Percent Effect [4]: -4.27%
Percent Effect (Trypanosoma cruzi): -4.88%
Percent Effect [5]: 3.75%
Percent Effect [6]: 14.6%
Percent Effect (Homo sapiens): 6.3%
Percent Effect [7]: 9.9%
Percent Effect [8]: 11%
Percent Effect [9]: 5.87%

COCC1CN(Cc2ccncc2)Cc2nnn(CC3CC3)c21 (stereo unspecified)
Percent Effect [1]: -1.08%
Percent Effect [2]: 0%
Percent Effect [3]: 2.57%
Percent Effect [4]: 2.54%
Percent Effect (Trypanosoma cruzi): 0.688%
Percent Effect [5]: -1.38%
Percent Effect [6]: 1.33%
Percent Effect (Homo sapiens): -3.55%
Percent Effect [7]: 0%
Percent Effect [8]: -1.24%
Percent Effect [9]: 3.24%

COc1ccc(F)c(CN2CCC3(CCC(=O)N(CC(N)=O)C3)CC2)c1
Percent Effect [1]: -4.11%
Percent Effect [2]: 5.33%
Percent Effect [3]: -12.6%
Percent Effect [4]: -1.01%
Percent Effect (Trypanosoma cruzi): -3.02%
Percent Effect [5]: -3.12%
Percent Effect [6]: 12.4%
Percent Effect (Homo sapiens): 36.4%
Percent Effect [7]: 6.01%
Percent Effect [8]: 8.64%
Percent Effect [9]: -5.79%

CC(C)NC(=O)N1CCC2(CC(C(=O)NCc3cccnc3)=NO2)C1 (stereo unspecified)
Percent Effect [1]: -0.964%
Percent Effect [2]: 2.67%
Percent Effect [3]: 4.37%
Percent Effect [4]: 10.3%
Percent Effect (Trypanosoma cruzi): -5.99%
Percent Effect [5]: -2.69%
Percent Effect [6]: 8.89%
Percent Effect (Homo sapiens): 8.43%
Percent Effect [7]: -3.12%
Percent Effect [8]: 0%
Percent Effect [9]: 1.61%

OC(CN1CCN(c2ncccn2)CC1)c1cccc(F)c1 (stereo unspecified)
Percent Effect [1]: -2.83%
Percent Effect [2]: 13.5%
Percent Effect [3]: -5.06%
Percent Effect [4]: 19.1%
Percent Effect (Trypanosoma cruzi): 4.99%
Percent Effect [5]: 16.6%
Percent Effect [6]: 2.49%
Percent Effect (Homo sapiens): 20.5%
Percent Effect [7]: 6.45%
Percent Effect [8]: 16.1%
Percent Effect [9]: -5.42%

NC(=O)c1cc(NC(=O)N2CCCCCC2)ccc1F
Percent Effect [1]: -2.22%
Percent Effect [2]: 16.2%
Percent Effect [3]: 5.3%
Percent Effect [4]: 2.48%
Percent Effect (Trypanosoma cruzi): 2.15%
Percent Effect [5]: 30.4%
Percent Effect [6]: 11.1%
Percent Effect (Homo sapiens): 44.5%
Percent Effect [7]: 6.93%
Percent Effect [8]: 13.4%
Percent Effect [9]: -2.07%
